Out of some 410,000 compounds screened, about 310 (0.076%) were called active. About 2% were inconclusive and are not listed. Calls come from the whole dose curve; as a rule, active = well fitted curve in the direction sought with a large enough effect; inconclusive = small, poorly fitted or top-dose-only effect; inactive = flat fitted curve, though single readings scatter. The sample as a whole holds a higher share of actives than the screen did.
% is set by controls: 0 for no effect and ±100 for the full control effect; potency is the fitted concentration of half-maximal effect.

The test deals with DNA dC->dU-editing enzyme APOBEC-3G (Homo sapiens) (UniProt Q9HC16). Nature of the test: qHTS for Inhibitors of Vif-A3G Interactions: qHTS.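 For activity, negative = active: hits raise eYFP signal because A3G escapes Vif-driven loss.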 Note: nearly all actives have a fitted effect of over 60% in size. The settings on record: HeLa A3G-eYFP + Vif (tagged APOBEC3G with the HIV-1 protein that degrades it), YFP fluorescence, overnight; series mostly up to 46.1 µM; activity, negative = active: at the top concentration. An excerpt: The recent discovery and characterization of host restriction factors, which provide a potent defense to invading retroviruses, has provided new targets for antiviral drug development. APOBEC3G (A3G) and APOBEC3F (A3F) are potent cytidine deaminases that block HIV-1 replication; HIV-1 expresses the Vif protein, which counteracts A3G and A3F by binding to them and inducing their proteasomal degradation. The Vif-A3G and Vif-A3F interactions provide two potential targets for development of small molecules which can interfere with the ability of Vif to degrade A3G or A3F. […] To identify inhibitors that can interfere with Vif mediated degradation of A3G and A3F, we have developed Hela cell lines that stably express A3G or A3F tagged with eYFP at the C-terminal end (A3G-eYFP or A3F-eYFP, respectively) and Vif. In the absence of an inhibitor, Vif induces degradation of A3G-eYFP and A3F-eYFP, and the cells are not fluorescent. In the presence of an inhibitor, it is expected that Vif will be unable to degrade A3G-eYFP and/or A3F-eYFP, resulting in an increase in yellow fluorescence. In this assays Vif A3G was screened against the Molecular Library Small Molecule Repository (MLSMR). NIH Chemical Genomics Center [NCGC] NIH Molecular Libraries Probe Centers Network [MLPCN] MLPCN Grant: MH093245 Assay Submitter (PI): Vinay Pathak, National Cancer Institute
Chain of DNA dC->dU-editing enzyme APOBEC-3G (Homo sapiens) (Q9HC16 whole entry, looked up): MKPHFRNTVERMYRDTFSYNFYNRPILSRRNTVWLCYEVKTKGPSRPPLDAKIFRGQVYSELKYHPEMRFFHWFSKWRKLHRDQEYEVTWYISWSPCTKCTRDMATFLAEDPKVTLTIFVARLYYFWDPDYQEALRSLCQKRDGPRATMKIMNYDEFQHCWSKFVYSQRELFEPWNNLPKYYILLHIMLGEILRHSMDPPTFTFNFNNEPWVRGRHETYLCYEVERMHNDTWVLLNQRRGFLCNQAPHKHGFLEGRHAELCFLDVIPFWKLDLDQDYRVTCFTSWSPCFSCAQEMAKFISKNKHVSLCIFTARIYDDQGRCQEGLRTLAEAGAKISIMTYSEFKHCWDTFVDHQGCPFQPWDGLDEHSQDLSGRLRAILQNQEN
5 uL of 700 cells/well of A3G-YFP cells are dispensed into black, clear bottom plates. The plates are incubated overnight at 37 deg C. 23 nL of compounds are added by pintool. The plates are incubated overnight at 37 deg C and then read on the TTP Acumen (Ex 488/ Em 500-530).
For the compound `CCOc1ccc(C(=O)/C=C/c2cn(CC(O)CN3CCCCCC3)c3ccccc23)cc1` (centres undefined), the “activity, negative = active” value was -4.47% (inactive).
Consider `CCCCC(CCCC)c1ccc(C=Nc2ccc(/C=C/c3ccnc4ccccc34)cc2)cc1`, for which the “activity, negative = active” value is -7.47% (inactive).
On to `Cc1ccc2onc(CC(=O)N3CCN(c4ccc(Cl)cc4)CC3)c2c1`, for which the “activity, negative = active” value was 0.252% (inactive).
Same read-out and setting: under `COC(=O)c1ccccc1NC(=O)c1cnn(-c2ccc(F)cc2)c1-n1cccc1` stands -4.09% (inactive); under `CCCCN1C(=O)c2[nH]nc(-c3ccccc3O)c2C1c1cccc(OCc2ccccc2)c1` (centres undefined), -29.4% (inactive).
`O=C(C[n+]1ccncc1)c1ccc2c(c1)CCCC2`: the “activity, negative = active” value was -7.56% (inactive).
On to `CCc1ccc(S(=O)(=O)n2ccnc2)cc1`, for which the “activity, negative = active” value is 0.941% (inactive).
As for `Cc1cc(C)cc(NC(=O)CSc2nc3nccnc3c(=O)n2CCc2c[nH]c3ccccc23)c1`, the “activity, negative = active” value is 6.02% (inactive).
Same read-out and setting: under `CCN1CCN(c2ccc(/C=C/c3ccnc4ccccc34)cc2)CC1` stands 1.79% (inactive); under `O=C(Nc1ccc(Cl)cc1)c1cnn2c1NC(=C1CC1)C=C2C(F)F`, -0.955% (inactive); under `CCCCNC(=O)Cn1c(SCc2cccc(Cl)c2)nc2ccncc21`, 0.68% (inactive).
As for `CCCN(CCC)c1nc2c(C)cccn2c(=O)c1/C=C1/SC(=S)N(Cc2ccco2)C1=O`, the Potency is 3.16 µM (active).
For the compound `Cc1[nH]c2ccccc2c1C(=O)C(=O)N(C)c1ccccc1`, the “activity, negative = active” value is 0.569% (inactive).
For `CCOC(=O)N1CCC(NC(=O)c2cnn(-c3cccc(C)c3)c2C2CCN(C(=O)OC(C)(C)C)CC2)CC1`, the “activity, negative = active” value was 1.48% (inactive).
As to `CCOC(=O)c1cc2c(=O)n3ccccc3nc2n(CC2CCCO2)c1=NC(=O)c1ccccc1Br` (centres undefined), the “activity, negative = active” value was -6.1% (inactive).
For the compound `CCOC(=O)c1ccc(NC(=O)C2CC(=O)NC(=Nc3ccc(C)c(C)c3)S2)cc1` (centres undefined), the “activity, negative = active” value was 1.17% (inactive).
Still for that read-out and setting: as for `O=C1CN(C(=O)Nc2ccccc2C(F)(F)F)C(c2ccccc2)c2c(sc3c2CCCC3)N1` (centres undefined), the figure is -1.24% (inactive); as for `CCCn1ccc2c(OCC(=O)NCc3ccc(F)cc3)cccc2c1=O`, -0.319% (inactive).
On to `O=C(O)C1=C/C(=C/C=[N+]2c3cc(O)c(O[C@H]4OC(CO)[C@@H](O)[C@@H](O)[C@@H]4O)cc3C[C@@H]2C(=O)[O-])C[C@H](C(=O)O)N1` (some centres undefined), for which the “activity, negative = active” value was 1.5% (inactive).
As to `O=C(O)c1c(Br)c(Br)c(Br)c(Br)c1C1c2ccc(O)cc2Oc2cc(O)ccc21`, the “activity, negative = active” value was 3.84% (inactive).
As to `CC(C)(C)c1ccc(C(=O)NCC(c2ccc(Cl)cc2)N2CCOCC2)cc1` (centres undefined), the “activity, negative = active” value was 1.59% (inactive).
Same read-out and setting: as for `O=[N+]([O-])c1ccc(/C=C/c2ccc3cccnc3c2)cc1`, the figure is -2.68% (inactive).
Regarding `Cc1ccc(C=O)cc1Cl`, the “activity, negative = active” value was 0.329% (inactive).
Turning to `Cc1nn(CC(=O)N2CCN(c3cccc(C(F)(F)F)c3)CC2)c(=O)c2cc3sccc3n12`, the “activity, negative = active” value was 1.37% (inactive).
On to `CN(C)c1ccc(/C=c2\[nH]c(=O)/c(=C/c3ccc(N(C)C)cc3)[nH]c2=O)cc1`, for which the “activity, negative = active” value is -0.485% (inactive).
As for `COc1cc2[nH]c(C)c(CCN3CCN(c4ccccc4)CC3)c2cc1OC`, the “activity, negative = active” value is 1.15% (inactive).
For `O=C(COC(=O)c1ccccc1OCCOc1ccccc1)Nc1cccc(Br)c1`, the “activity, negative = active” value is 0.386% (inactive).
Regarding `N#Cc1ccc[n+](CC(=O)c2ccc(F)cc2)c1`, the “activity, negative = active” value is -2.66% (inactive).
As to `COc1ccc(-c2nc3c(c(SCC(=O)Nc4ccc(C(=O)O)cc4)n2)Cc2ccccc2O3)cc1`, the “activity, negative = active” value is 3.8% (inactive).
As to `Cc1cccc(-c2nnc(SC(C)C(=O)Nc3ccccc3)n2C)c1` (centres undefined), the “activity, negative = active” value was -0.805% (inactive).
`Cc1ccc2nc(/C(C#N)=C/c3ccc(-c4ccc(C(=O)OC(C)C)cc4)o3)[nH]c2c1`: the Potency is 2 µM (active).
Consider `CSc1n[nH]c(-c2ccco2)n1`, for which the “activity, negative = active” value is -3.31% (inactive).
Consider `Brc1cccc[n+]1Cc1cccc(C[n+]2ccccc2Br)c1`, for which the “activity, negative = active” value was -5.54% (inactive).
Same read-out and setting: as for `OCCNc1ncnc2oc(-c3ccco3)c(-c3ccco3)c12`, the figure is -5.55% (inactive).
Take `ClC/C=C/C[n+]1ccccc1Cl`: the “activity, negative = active” value was 3.06% (inactive).
Take `COc1cccc(/C=N/NC(=O)c2[nH]nc3c2CCc2ccccc2-3)c1O`: the Potency is 8.91 µM (active).
As for `COc1ccc(CCNC(=O)Cn2c(=O)cc(C(F)(F)F)c3c(C)nn(C)c32)c(OC)c1`, the “activity, negative = active” value is 4.39% (inactive).
Consider `CC(C)(C)n1ncc2c(=O)n(Cc3ccc(C(=O)c4ccccc4)cc3)cnc21`, for which the “activity, negative = active” value was -0.656% (inactive).
Turning to `Cc1c(Cl)cccc1NC(=O)CCS(=O)(=O)c1ccc2c(c1)oc(=O)n2C`, the “activity, negative = active” value was 1.33% (inactive).
Regarding `OC(CBr)C[n+]1cccc2cc(Br)ccc21` (centres undefined), the “activity, negative = active” value is -3.43% (inactive).
The same measure, in the same setting: as for `CCN(C(=O)CSc1nnc(C)n2c1cc1occc12)c1ccccc1`, the figure is -4.9% (inactive); as for `O=S(=O)(c1cccc(C(F)(F)F)c1)N1CCN(c2nc(-c3cccs3)nc3ccccc23)CC1`, 0.472% (inactive); as for `CCOC(=O)N1CCc2c(sc(NCc3cccc(F)c3)c2C(=O)Nc2ccccc2OCC)C1`, -3.66% (inactive).
With `CCn1c(CNC(=O)C23CC4CC(CC(C4)C2)C3)nnc1SCC(=O)Nc1ccc(OC)cc1`, the Potency is 10 µM (active).
Consider `C(=Nc1ccc(/C=C/c2ccnc3ccccc23)cc1)c1cc2c3c(c1)CCCN3CCC2`, for which the “activity, negative = active” value is 2.24% (inactive).
Turning to `COc1cc2c(=O)c(S(=O)(=O)c3ccc(C(C)C)cc3)cn(Cc3ccccc3C)c2cc1OC`, the “activity, negative = active” value is -1.18% (inactive).
Turning to `CCS(=O)(=O)N1CCc2cc(C(=O)NCc3ccc(C)cc3)ccc21`, the “activity, negative = active” value was 1.84% (inactive).
For the compound `CCOc1ccc(N(CC)S(=O)(=O)N2CCCC(C(=O)NCc3ccc(Cl)cc3)C2)cc1` (centres undefined), the “activity, negative = active” value is 3.88% (inactive).
Take `C[n+]1ccc(/C=C/c2c[nH]c3ccccc23)cc1`: the Potency is 11.2 µM (active).

These data come from PubChem BioAssay AID602310 (National Center for Advancing Translational Sciences (NCATS), 2012).
